Test results published in the supplement of paper PMC10681739.

Legend:
ETS1 [1] = target: T1, ETS1 (UniProt P14921); assay: ETS1 binding intensity (PBM fluorescence), ETS1 alone (arbitrary fluorescence units); higher = stronger binding; details: ETS1 concentration 1 nM; RUNX1 concentration 0 nM
T1 sequence: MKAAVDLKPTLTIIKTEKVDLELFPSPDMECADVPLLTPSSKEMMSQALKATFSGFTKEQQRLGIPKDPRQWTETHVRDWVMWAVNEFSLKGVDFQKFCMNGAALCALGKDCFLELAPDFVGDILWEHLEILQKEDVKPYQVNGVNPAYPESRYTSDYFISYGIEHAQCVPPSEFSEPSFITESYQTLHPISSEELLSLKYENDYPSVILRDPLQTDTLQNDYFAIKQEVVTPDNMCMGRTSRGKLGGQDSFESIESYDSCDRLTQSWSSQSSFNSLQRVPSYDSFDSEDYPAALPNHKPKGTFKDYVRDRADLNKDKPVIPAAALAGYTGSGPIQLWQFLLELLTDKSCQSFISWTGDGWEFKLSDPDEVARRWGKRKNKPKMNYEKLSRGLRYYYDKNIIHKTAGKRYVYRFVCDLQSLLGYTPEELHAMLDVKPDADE

RUNX1 [2] = target: RUNX1 (UniProt Q01196); assay: RUNX1 binding intensity (PBM fluorescence), RUNX1 alone (arbitrary fluorescence units); higher = stronger binding; details: RUNX1 concentration 2 nM; ETS1 concentration 0 nM
Sequence of RUNX1 (Q01196 whole entry): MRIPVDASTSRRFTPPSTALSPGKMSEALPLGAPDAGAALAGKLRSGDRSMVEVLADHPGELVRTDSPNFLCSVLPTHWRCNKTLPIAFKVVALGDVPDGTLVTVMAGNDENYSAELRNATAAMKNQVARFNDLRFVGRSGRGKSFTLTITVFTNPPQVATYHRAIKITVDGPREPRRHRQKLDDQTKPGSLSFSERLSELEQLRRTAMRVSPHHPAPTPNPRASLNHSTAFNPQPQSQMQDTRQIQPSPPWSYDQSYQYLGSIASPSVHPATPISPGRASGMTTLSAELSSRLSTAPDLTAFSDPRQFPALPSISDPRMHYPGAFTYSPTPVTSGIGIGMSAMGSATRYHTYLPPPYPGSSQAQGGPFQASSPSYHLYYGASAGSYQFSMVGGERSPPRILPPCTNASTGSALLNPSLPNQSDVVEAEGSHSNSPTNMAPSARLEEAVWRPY
Protocol: (§1)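 Cooperative gcPBM on 36-bp genomic probes with neighbouring ETS1 and RUNX1 sites. Recombinant human RUNX1 (2 nM) was incubated alone or with ETS1 (25 nM) and detected with anti-RUNX1 antibody plus Alexa488 secondary. Values are medians over 4 replicate spots; the RUNX1+ETS1 data were normalised to the RUNX1-only data. The probes sit in constant array flanks that are not printed.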

ETS1 [3] = target: T1, ETS1; assay: ETS1 binding intensity (PBM fluorescence) in presence of RUNX1, normalised to ETS1-only experiment (arbitrary fluorescence units); higher = stronger binding; details: ETS1 concentration 1 nM; RUNX1 concentration 25 nM
RUNX1 [4] = target: RUNX1 (UniProt Q01196); assay: RUNX1 binding intensity (PBM fluorescence) in presence of ETS1, normalised to RUNX1-only experiment (arbitrary fluorescence units); higher = stronger binding; details: RUNX1 concentration 2 nM; ETS1 concentration 25 nM
Protocol: as §1
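For RUNX1 binding intensity (PBM fluorescence) in presence of ETS1, normalised to RUNX1-only experiment in this document: Full-length recombinant human ETS1 or RUNX1 bound to double-stranded 36-bp genomic probes on microarrays, detected by protein-specific primary antibody and Alexa488 secondary, spot fluorescence as median of four replicate spots.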
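For RUNX1 binding intensity (PBM fluorescence), RUNX1 alone in this document: Full-length recombinant human RUNX1 bound to double-stranded 36-bp genomic probes on a high-density microarray, scored as Alexa488 fluorescence per spot via anti-RUNX1 antibody, median of four replicate spots.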

Sequence | ETS1 binding intensity (ETS1 [1]) | RUNX1 binding intensity (RUNX1 [2]) | ETS1 binding intensity (ETS1 [3]) | RUNX1 binding intensity (RUNX1 [4])
AAATACCAGCCCACTTCCTGTGGCTTTGATCTGCAG | 2090 | 855 | 3340 | 5090
GGGTGCTTCCTATAAACAATGACTCATTACCGCACT | 425 | 920 | 474 | 976
GTGACGGATATCCACCGGGCCCTGTGGTTTCCAACA | 394 | 822 | 1200 | 986
TATATGCACAGGAAGTCCCTTACAACCCACTCTGTT | 3900 | 869 | 3840 | 1130
GTCGGAAGTGGCCGTGAGCCCAAGCCGCGGTCCCGG | 480 | 678 | 486 | 951
GCTCTTCACTTCCTGTGGCTCCCGCAGCGGCCGCCG | 1920 | 1090 | 1560 | 2460
AAGGCGGTACTTCCTCCAGCATTTGCCGCAAGTTAT | 417 | 768 | 535 | 1250
CTCATCAGTCATCCGGCTGGACCGCAGGAGCTCTCC | 403 | 933 | 500 | 1570
CCGCGAGCCGTCACTTCCTGTGGGCTGGGCCGAGCC | 1910 | 924 | 2470 | 1940
CCTTTACGTTTTCCTGTTGCGGGTTCTATCGCTCTG | 506 | 1600 | 592 | 3260
CGGCATCTGACAGGATGTGGGCAGGGAGAGAGAGAC | 3780 | 1270 | 9220 | 4210
GCACTCATTTCCTGTCCCCTGTGGTTTAAAGGTTTT | 1990 | 1260 | 4620 | 4770
GAGTTGCTTCCGGCCGTGTTGGTGGTCTGAATTGAG | 1590 | 802 | 1830 | 1830
CAGCAGCACCTGCATCCGCTGCGGGAGTCCGAGCCG | 515 | 778 | 491 | 1030
CCGGGCGCCACTTCCGGTCCCCGTGGTCACGTGACC | 14800 | 904 | 16100 | 3740
AAAGAACTTCCTGAGGTGCTTGAGGTTAGGCTATGG | 487 | 727 | 498 | 1660
AGTACGATGGGAGGAAGTGGTTTGTAAGAGGAGGAC | 1740 | 640 | 3390 | 1490
CCCCGCGGAACTCTGGCACAGTCAGCTGACCGCAGA | 424 | 1600 | 2000 | 1440
AAGAACCTAGAGGATGTGTGGTTTTATGTGCAGGGT | 710 | 914 | 1830 | 1150
CAGAAAAGGCAGGAAGTGGTACAAACCACAAAAGGC | 5820 | 1320 | 49600 | 8000

Sequence | ETS1 binding intensity (ETS1 [1]) | RUNX1 binding intensity (RUNX1 [2]) | ETS1 binding intensity (ETS1 [3]) | RUNX1 binding intensity (RUNX1 [4])
CACCTCACAGCCCGGATACAAACCGCCTACCCGCCC | 780 | 1300 | 980 | 1230
ATGGTGTAGAGAGGATGTGGGCTTTAAGGTCAGAGA | 1140 | 706 | 1690 | 1000
ATTTCCATTTCCGGACTCTTCTCCTGCCCGCAGGGC | 2270 | 1220 | 3560 | 3660
AACAGAGACCCGGAAGTTGTGGGACGAAGCCAGGAC | 4960 | 810 | 6420 | 1260
GGAATTTCTTTTTCCGGTCCCGCAGGGTCAGCTGAG | 1240 | 735 | 1520 | 1750
GTAGAGACAGGAAATTATGTTGGTTTTCTTGCAGAA | 3530 | 724 | 3800 | 1310
TCTGGCTTCCTGTCTTAATAGGGCTTTGTGGTGTGC | 762 | 832 | 1080 | 2040
GTGAGAGGAAGTGGGCGCTGGTTTAATGTGGTCAGC | 1010 | 834 | 5410 | 2360
AAAAAGCCGGATGTGAAGGCTGTGGTTCTCAACCCG | 2880 | 745 | 6480 | 1310
TTCAGGAAATGCAAACGGCTGCAGAGACCGCAGAGG | 499 | 793 | 2490 | 1090
CACCTCCTACTTCCCCCCGCTGATAACCACCAACCC | 1700 | 2990 | 1790 | 2830
GAGTTCCGCCTCGCCGTTTGTCCCTTGCGGTACCCG | 351 | 890 | 620 | 2030
AGCAACAGGAAAGAACAGCCTGACCACAGCAGCCAC | 393 | 948 | 727 | 1050
ACCTGCACTTCCTCCTCCCTAGACCGCACCCTTCTC | 491 | 2840 | 600 | 4300
TGACTTCCGGTCCGTAGTGGGGCCTGCGGTGGGAGT | 3690 | 801 | 10700 | 3180
AAGGTGGAAAAAGGATGTGGTTCTAAGCTGGCTTCT | 887 | 735 | 1120 | 1020
GGGGCTGTGCTTCCGGCTGTTTGTGCGGTTTTGTGC | 1650 | 1520 | 6750 | 4340
CTTGTTCTATTTCCTGTTTGTGGTGAGTGACTGTCT | 4300 | 1520 | 8610 | 3140
AGGCTCATTTCCTGTTTTCATGTGGTTTAGAGAAAA | 2630 | 1320 | 5130 | 3930
AGTCTCGTTTCCTGTGCGCTGTGGCCACCTGGCAGC | 1110 | 716 | 1050 | 1790
